From PubChem BioAssay AID449762 (Southern Research Specialized Biocontainment Screening …, 2010) come the findings set out here.

In all, about 330,000 compounds went through this assay and about 1,900 (0.58%) were called active. Not shown: some 4% with an inconclusive outcome. The list is a sample of the results. Measured potencies and affinities stand elsewhere. Unmarked numbers belong to inactive results. Cut-off read from the data, not from the text of the source: inconclusive = inhibition above about 70% without an active follow-up result; inactive = below that.

The inhibition is the relative decrease from the control value, in per cent.

The test can be described thus: M. tuberculosis growth inhibition, HTS (AID 449762).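 Note: bacterial growth assessed after seven days of incubation.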 Particulars: M. tuberculosis H37Rv growth inhibition, 7H9 media; at 25 µM; hits give high values.
Take `CC(C)(C)C(=O)N1CCN(CCN2C(=O)c3cccc4cccc(c34)C2=O)CC1`: the inhibition was -4.28%. The value for `O=C(C(c1ccccc1)c1ccccc1)N1CCN(CCN2C(=O)c3cccc4cccc(c34)C2=O)CC1` was -9.17%; that for `O=C(OCC#CCSc1nnc(-c2cccc3ccccc23)o1)c1ccc2ccccc2c1` was 8.92%; that for `O=C(OCC#CCSc1nnc(-c2cccc3ccccc23)o1)c1cc2ccccc2o1` was 36.1%. The value for `CN1CCN(S(=O)(=O)c2ccc(SCCOc3ccccc3)nc2)CC1` was -0.98%; that for `CN1CCN(S(=O)(=O)c2ccc(SCCOc3ccc(Cl)cc3)nc2)CC1` was -1.28%. Next, `Cc1c(S(=O)(=O)N2CCCCC2)c(=O)n(C)c(=O)n1C`: -9.81%. `CN1C(=O)N(C)C2(c3ccccc3)N(C(C)(C)C)C(=O)NC12c1ccccc1` (centres undefined): the inhibition is -0.92%.

`Cc1ccc2cc(C)c(N3CCC(C)CC3)nc2c1`: the inhibition is -2.14%. The value for `Cc1ccc2cc(C)c(N3CCN(c4ccc(F)cc4)CC3)nc2c1` was 0.67%.

In the case of `CN(Cc1ccc(Cl)s1)C(=O)CNC(=O)CNC(=O)c1ccc(Cl)cc1Cl`, the inhibition is 0.015%. The value for `CN(Cc1ccc(Cl)s1)C(=O)CSc1nnc(C2CC2)n1C1CC1` was 2.1%. Next, `O=C(COc1ccc(Cl)cc1Cl)Nc1ccc(-c2ccc(N3CCOCC3)nn2)cc1`: 27.4%. Turning to `Cc1ccc2c(c1)C1C[N+](C)(CC(=O)Nc3ccccc3Cl)CCC1N2C(=O)c1ccccc1Cl` (centres undefined), the inhibition is 21.9%. Next, `Cc1ccc2c(c1)C1C[N+](C)(CC(=O)c3ccccc3)CCC1N2C(=O)c1ccccc1Cl` (centres undefined): -0.23%.

Turning to `CC(C)[C@H](NC(=O)c1ccccc1F)C(=O)Nc1nc2c(s1)CCCC2`, the inhibition is -0.81%.

With `COc1cccc(-c2nc(CS(=O)(=O)CC(=O)Nc3ccccc3Br)c(C)o2)c1`, the inhibition was -5.15%. The value for `Cc1cc(C)n2cc(-c3ccc(Cl)cc3)c(C(=O)O)c2n1` was 5.32%; that for `Cc1cc(N2CCCCC2)n2ncc(-c3ccc(Cl)cc3)c2n1` was 94.8%. With `Cc1nn(C)c(C)c1C1C(C#N)=C(N)Oc2n[nH]c(C)c21` (centres undefined), the inhibition was 4.26%. Take `CC(C)c1ccc(CNc2c([N+](=O)[O-])c(=O)oc3ccccc23)cc1`: the inhibition was 4.35%.

For the compound `O=C(O)c1cc(NN=C2c3ccccc3-c3ccccc32)ccc1Cl`, the inhibition was 14%. Next, `Cc1cccc(NN=C2c3ccccc3-c3ccccc32)c1`: 3.47%; `COc1ccc(-n2c(COc3ccc4c(c3)OCO4)nnc2SCC(=O)O)cc1`: 14.8%; `Cc1cc2occ(CC(=O)NC3(C)CCS(=O)(=O)C3)c2cc1C` (centres undefined): -9.66%. The value for `CN(C)c1ccc(CNc2ccc3c(c2)ncn3C(C)(C)C)cc1` was 8.27%; that for `CCOc1ccc(CNc2ccc3c(c2)ncn3C(C)(C)C)cc1` was -2.96%; that for `CC(C)(C)n1nnnc1C(c1cccc(C(F)(F)F)c1)N1CCC(O)CC1` (centres undefined) was 2.3%. The value for `Cc1ccc(-c2noc(C3CCCN(C(=O)c4ccccc4)C3)n2)o1` (centres undefined) was 2.39%; that for `Cc1ccc(-c2noc(C3CCCN(C(=O)c4ccc(Cl)cc4)C3)n2)o1` (centres undefined) was 0.38%; that for `COc1cccc(C(=O)NNC2=C(C(=O)C(F)(F)F)CCC2)c1` was 0.71%.

In the case of `O=C(Nc1cccc(S(=O)(=O)NC2=NCCCCC2)c1)c1cc(-c2ccccc2)nc2ccccc12`, the inhibition is 4.99%. The value for `CCn1c(SCC(=O)N2CCCCC2C)nnc1-c1ccco1` (centres undefined) was -6.38%; that for `Cc1cccc2cc(/C=N/NC(=O)[C@H]3C[C@@H]3c3ccccc3)c(Cl)nc12` was 1.65%; that for `O=C(N/N=C/c1cc2ccccc2nc1Cl)[C@H]1C[C@@H]1c1ccccc1` was 22.8%.

In the case of `N#Cc1ccc(OCC(=O)Nc2cccc(S(=O)(=O)NC3=NCCCCC3)c2)cc1`, the inhibition was -7.44%. Next, `Oc1ccc(Nc2nc(-c3ccccc3)nc3ccccc23)cc1`: 10.3%. Consider `COc1ccc(C(=O)CCN2CCc3cc(OC)c(OC)cc3C2)cc1`, for which the inhibition was 68.3%. The value for `COc1cc2c(cc1OC)CN(CCOc1ccc(Br)cc1)CC2` was -0.08%; that for `COc1cc(OC)cc(C(=O)N[C@H](C(=O)OCC(=O)c2c[nH]c3ccccc23)C(C)C)c1` was -5.93%.

As to `C=C1SC(Nc2c(C)cc(C)cc2C)=NC12CCCCC2`, the inhibition was 4.72%. Next, `Cc1cc(C)n(Cc2ccc(C(=O)NN)o2)n1`: -3.98%; `Cc1nc(N2CCOCC2)c2oc3ccccc3c2n1`: -22.1%. For `CCOC(=O)C1CCN(c2nc(C)nc3c2oc2ccccc23)CC1`, the inhibition is 13.6%. For `CCOc1ccc(C2CC(c3ccc(CC)cc3)Nc3nc(N)nn32)cc1` (centres undefined), the inhibition was 53.9%.

For `CCCCc1nc2cc(C(=O)NCc3nccn3CC)ccc2o1`, the inhibition is -0.01%. The value for `O=C(NNC(=S)NC1CCCCC1)c1sc2ccccc2c1Cl` was 4.12%; that for `O=C(NC(=S)NCCO)c1sc2ccccc2c1Cl` was -1.03%; that for `COC(=O)C1CCN(C(=O)COC(=O)c2cc(-c3cccs3)nn2-c2ccccc2)CC1` was 68.6%.

Turning to `NC(=O)COC(=O)c1cc(-c2cccs2)nn1-c1ccccc1`, the inhibition is 3.52%.

`O=[P+](Cc1ccccc1)Cc1ccccc1`: the inhibition is 5.56%. On to `CCOc1cc2c(cc1OCC)-n1cccc1C(c1ccc(F)cc1)NC2` (centres undefined), for which the inhibition was 4.18%. Next, `CCOc1cc2c(cc1OCC)-n1cccc1C(c1ccc(OC)cc1)NC2` (centres undefined): 12.2%; `CCN1CCN(C(C(=O)NC2CCCCC2)c2ccc(Cl)cc2)CC1` (centres undefined): -6.43%; `Cc1cc(-c2ccc(C)c(S(=O)(=O)NCCCN3CCN(c4ccccc4)CC3)c2)on1`: 36.8%. The value for `COc1ccc(-c2cc(C)no2)cc1S(=O)(=O)NCCCN1CCN(c2ccccc2)CC1` was 1.94%; that for `c1ccc2c(c1)nc1n2CCS1` was -2.74%.

As for `COc1cc(C(=O)NNC(=O)c2ccc3ccccc3n2)cc(OC)c1OC`, the inhibition was 5.84%. Next, `COc1cccc(NC(=O)/C=C/c2ccccc2[N+](=O)[O-])c1`: -3.12%; `CCN(CC)CCSc1nnc2c3ccccc3n(Cc3ccccc3)c2n1`: 3.52%. The value for `CCn1c2ccccc2c2nnc(SCCN3CCCCC3)nc21` was 5.94%; that for `CCOC(=O)C1(CC2CCCCO2)CCN(Cc2nc3ccccc3nc2C)CC1` (centres undefined) was 0.36%; that for `CCOC(=O)c1cccc(NC(=O)C2CCN(S(=O)(=O)c3cccs3)CC2)c1` was -3.98%. Take `CCN1CCN(C(=O)c2sc3ncnc(N4CCc5ccccc5C4)c3c2C)CC1`: the inhibition is 1.76%.

Turning to `COCCCNC(=O)c1sc2ncnc(N3CCc4ccccc4C3)c2c1C`, the inhibition is 22.6%. The value for `O=C(NCCN1CCCCC1)c1ccc2c(c1)OCCO2` was 1.64%; that for `O=C(O)CCCC(=O)N1CCN(c2nc(-c3ccccc3Cl)c3cc(Br)ccc3n2)CC1` was 2.83%. For the compound `O=C(O)CCC(=O)N1CCN(c2nc(-c3ccccc3Cl)c3cc(Br)ccc3n2)CC1`, the inhibition was 8.23%. Next, `Cc1ccc(N(C(=O)c2csnn2)C(C(=O)NC2CCCCC2)c2ccccn2)c(C)c1` (centres undefined): -6.22%; `COc1cc(CC(=O)O)ccc1OCc1ccccc1`: -4.67%. Next, `COc1ccc(N(CC(=O)NC2CCCCC2)C(=O)CNC(=O)c2cccs2)cc1OC`: -4.95%.

As for `CCNC(=O)c1ccccc1NC(=O)c1cccc(S(=O)(=O)N2CCOCC2)c1`, the inhibition was 1.29%. As for `Cc1ccccc1C(=O)NC(C)C1CC2CCC1C2` (centres undefined), the inhibition was 4.28%. Next, `COc1ccc(C(=O)NC(C)C2CC3CCC2C3)c(OC)c1` (centres undefined): 7.27%.

On to `COc1ccc(C(=O)NC(C)C2CC3CCC2C3)cc1` (centres undefined), for which the inhibition was 0.61%. The value for `CC(NC(=O)c1ccccc1Cl)C1CC2CCC1C2` (centres undefined) was 4.24%; that for `Cn1cnnc1SCC(=O)NCCc1ccccc1` was 0.84%.

`COC(=O)CCC(=O)Nc1cccc(Br)c1`: the inhibition was -7.91%.

In the case of `CC(C)(C)NC(=O)CSc1ncnc2c1nnn2Cc1ccccc1Cl`, the inhibition was 18%.

For the compound `COCCCN1C(=O)c2ccc(C(=O)N3CCN(c4ccc(OC)cc4)CC3)cc2C1=O`, the inhibition was 0.38%. The value for `Cc1cc(C)c(-n2nnnc2SCC(=O)c2cc3ccccc3o2)c(C)c1` was -0.74%; that for `CCOC(=O)CNC(=O)CSc1nnc(NC(=O)c2ccc3c(c2)OCO3)s1` was -3.99%; that for `COC(=O)CSc1nnc(NC(=O)c2ccc3c(c2)OCO3)s1` was 56.1%. `COc1cccc(N2CCN(C(=O)c3cccn4c(=O)c5c(C)c(C)sc5nc34)CC2)c1`: the inhibition is -1.68%.

`CCOc1ccc(CCNC(=O)COC(=O)c2cc(OC)c(OC)c(OC)c2)cc1OCC`: the inhibition is -6.27%.

For the compound `Cc1nnc(NC(=O)c2csc3c2CCC(C)C3)s1` (centres undefined), the inhibition was 6.53%. The value for `CCc1nnc(NC(=O)c2csc3c2CCC(C)C3)s1` (centres undefined) was 0.85%; that for `O=C(C1CCCN1S(=O)(=O)c1ccc(Cl)c(Cl)c1)N1CCOCC1` (centres undefined) was 1.37%. The value for `OCC[C@H]1C[C@@H](O)[C@H](O)[C@]2(OCc3ccccc32)O1` was 4.05%; that for `CN(C)CCCNC(=S)N(CCN(C)C)Cc1cc2cc3c(cc2[nH]c1=O)OCCO3` was -2.66%; that for `CCOc1ccccc1N1CCN(CC(=O)Nc2cc(C)on2)CC1` was -0.33%. The value for `CC(=O)Nc1ccccc1O` was -6.49%; that for `O=C(Nc1ccccc1O)c1ccccc1O` was -2.76%.

On to `CCC(=O)c1ccc(OCC(O)CNC2CCCC2)cc1` (centres undefined), for which the inhibition is -4.31%.
